# Only some compounds are listed: those with a hit (about 7.8% of all), similar ones and a draw of the others.
# Cav3 T inh – Cav3.2 calcium influx blockers – cell-based, Fluo-4 calcium fluorescence, FDSS, MLSMR library, primary screen | Voltage-dependent T-type calcium channel subunit alpha-1H (Homo sapiens), O95180 | Cav3.2-expressing cells; active compounds read low | B-score at 10 µM | 100,000 compounds, 4% hits | AID 449739, 2010;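 active = single-dose well whose peak fluorescence ratio is a statistical outlier from its plate by either plate-standardised score or position-corrected B-score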
# PostGolgi ctrl – growth inhibition of yeast control strain, primary screen, counter-screen for post-Golgi transport modulator project; inhibition, % at 10 µM; AID 738, 2007; 98,000 compounds, 5% hits; efflux-deficient yeast background strain, growth absorbance A615, 16 h
# sEH inh – soluble epoxide hydrolase inhibitors, primary screen, biochemical, human sEH | Bifunctional epoxide hydrolase 2 (Homo sapiens), P34913 | recombinant human sEH enzymatic activity assay | inhibition, % at 2 µM | 91,000 compounds, 0.34% hits; in the data active = inhibition above about 80%
# PostGolgi yeast – phenotypic screen on post-Golgi transport, primary screen; AID 739, 2007; inhibition, % at 10 µM; 98,000 compounds, 0.9% hits; post-Golgi transport phenotypic cell assay;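 also: yeast cells grown in 1536-well plates; yeast grown about 18 h at 30C before absorbance read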
# sEH activator – soluble epoxide hydrolase activators, primary screen, biochemical, human sEH. purified human sEH enzymatic activity, activator screen. 91,000 compounds, 0.04% hits. Bifunctional epoxide hydrolase 2 (Homo sapiens), P34913. activation, % at 2 µM; in the data active = activation above about 37%
# The depositor's hits bear a star; . = not tested or not shown; ! = not confirmed by another sample. Rule as the data show it, unless noted: active = inhibition above about 30%; inactive = the rest.
SMILES,Cav3 T inh,PostGolgi ctrl,sEH inh,PostGolgi yeast,sEH activator
Cc1cc(C)cc(NC(=O)CCN2CC(C)OC(C)C2)c1 (centres undefined),-0.821,14.6,.,3.7,.
Cc1cccc(CSCCNC(=O)CSCc2ccc([N+](=O)[O-])cc2)c1,-3.23*,17.8,23.1,4.2,-21.3
O=C(CSc1nnc(-c2ccc(Br)cc2)n1C1CCCCC1)N1CCCC1,0.784,8.8,0.5,10.7,1.0
Cc1ccc(CNC(=O)C2CCC(=O)N2CCc2ccccc2)cc1 (centres undefined),0.0488,10.2,4.6,2.6,-6.0
NC(=O)NCCC1=CCCCC1,.,2.1,0.2,-6.2,1.0
O=c1[nH]c(NCCO)nc2c1C1(CCCC1)Cc1ccccc1-2,-4.13*,14.6,-6.4,-1.2,6.3
Cc1ccc(/C=C/C2=NN(Cc3ccc(Cl)c(Cl)c3)C(=O)CC2)cc1,-0.86,43.7*,-1.5,-1.2,1.8
CC(C)(C)C(=O)COC(=O)CNC(=O)c1ccc(Oc2ccccc2)cc1,-3.75*,-0.4,15.9,6.3,-16.7
Cc1cccc(OCCCCc2c(C)n[nH]c2C)c1C,-3.08,37.5*,-3.6,8.2,5.2
O=C1c2ccccc2C(O)(c2ncc[nH]2)N1CCc1ccccc1 (centres undefined),-0.0334,4.6,-1.8,-3.4,4.1
CC(C)(C)NC(=O)NC(=O)CSc1nnc(COc2ccccc2Cl)o1,-5.98*,6.9,-0.7,-10.3,-0.5
O=S(=O)(NC1CCCCC1)c1cccc(-c2nnc(-c3ccccc3)o2)c1,-1.18,31.5*,4.3,17.2,-0.4
CC(Sc1nc2ccccc2n1C)C(=O)NC(c1ccccc1)c1ccccc1 (centres undefined),-9.34*,.,-2.4,.,8.2
COc1ccc2c(C=Nc3c(C)n(C)n(-c4ccccc4)c3=O)c(O)n(Cc3ccco3)c(=O)c2c1,-1.15,62.8*!,-4.4,-0.6,4.0
O=C(Cn1nnc(-c2ccccc2)n1)OCc1ccccc1,-0.035,7.3,1.5,-6.3,-1.3
Clc1ccc(Cn2c(-c3cccnc3Cl)nc3ccccc32)cc1,-4.01,18.3,-4.2,6.8,6.6
COC(=O)c1ccc(CSc2nc(N3CCOCC3)c3c(c2C#N)CC(C)(C)OC3)o1,-2.17,18.9,-6.2,8.0,6.2
O=C(Nc1ccc(CN2CCOCC2)cc1)c1ccc(-c2cc(Cl)ccc2Cl)o1,0.423,64.6*,42.2,73.3*,-42.9
O=C(c1ccc2c(c1)OCO2)N1CCN=C1SCc1ccccc1,-5.37*,8.6,.,-8.6,.
Cc1onc(-c2ccccc2Cl)c1C(=O)OCC(=O)Nc1ccc2c(c1)OCO2,-6.31*,7.8,.,-9.4,.
COC(=O)C1=C(C)N(CCCCCC(=O)O)C(=O)NC1c1ccccc1 (centres undefined),0.34,.,.,.,.
CCn1c(CNC(=O)COc2ccc(C(C)C)cc2)nnc1SCC(=O)Nc1ccccc1C(C)C,-2.33,42.5*,49.9,2.3,-48.6
COC(=O)c1c(C)oc2c1cc(NS(=O)(=O)c1cccs1)c1ccccc12,-0.0391,37.7*,5.5,-0.3,-6.3
Cn1ccnc1SCC(=O)N(C1CCCCC1)C1CCCCC1,-0.725,7.0,1.2,-17.2,0.3
O=C(O)CCC(NS(=O)(=O)c1ccc(-c2ccccc2)cc1)C(=O)O (centres undefined),0.0926,-1.2,1.6,-0.8,-0.2
SMILES,Cav3 T inh,PostGolgi ctrl,sEH inh,PostGolgi yeast,sEH activator
Cn1c(=O)c2c(nc(CN3CCN(C(=O)c4ccco4)CC3)n2Cc2ccccc2F)n(C)c1=O,1.65,23.3,-1.1,23.9,4.7
Cc1sc(NC(=O)c2cccs2)c(C(N)=O)c1C,0.563,37.0*,-7.6,6.9,5.0
O=C(c1ccccc1)N1CCC(c2nc3c(nnn3Cc3ccco3)c(=O)[nH]2)CC1,1.06,0.6,1.2,-2.7,-1.9
COc1cc2c(cc1NC(=O)CSc1nc3ccccc3[nH]1)oc1ccccc12,-0.774,74.5*,-3.7,2.4,1.6
CCCn1c(SCC(=O)N2CCN(c3ccccc3)CC2)nc2ccccc2c1=O,-6.25*,51.1*,-14.4,0.5,13.0
C/C(=N/NS(=O)(=O)c1ccc(Cl)cc1)c1cccc(NC(=O)c2ccc(Cl)cc2Cl)c1,.,2.3,-3.4,-4.4,3.6
Cc1[nH]nc(-c2ccc(O)cc2O)c1-c1ccc(Cl)cc1,-4.83*,85.4*,28.0,15.7,-27.9
Cc1nn(-c2ccccc2)c(Cl)c1/C=C1\SC(=S)NC1=O,-4.48*,25.9,-10.6,20.6,7.3
O=C(Cc1cccs1)NCc1ccc2c(c1)OCO2,0.0238,1.2,8.7,-1.7,-5.9
CSc1ccc(CNc2ccc(C)c(C)c2)cc1,-0.835,38.3*,9.8,-2.1,-7.3
CCN(CC)S(=O)(=O)c1ccc(C2CNC(=O)C2)cc1 (centres undefined),1.29,0.3,-13.9,-1.8,13.6
COc1ccc(Cc2nnc(SCC(=O)NCCc3ccccc3)o2)cc1,-1.03,11.0,.,-4.7,.
COc1ccc(Cc2nnc(SCC(=O)N3CCN(c4ccccc4)CC3)o2)cc1,-0.316,36.1*,1.8,3.9,1.2
O=C(NCc1ccncc1)C1CCCCC1,-0.333,7.8,7.8,-2.9,-9.5
c1ccc(-c2nc3nonc3nc2-c2ccccc2)cc1,.,31.3*,-5.8,15.9,6.2
CCCC(C)NC1=NCCCCC1 (centres undefined),0.241,-1.5,1.8,6.8,-2.3
O=[N+]([O-])c1ccc(NCCNS(=O)(=O)c2ccccc2)c(C(F)(F)F)c1,-4.86*,12.9,4.9,-7.1,-0.8
COC(=O)c1ccc(NC(=O)CSc2nccn2CCc2ccccc2)cc1,-1.31,30.0,-12.6,-6.7,13.4
O=C(OCc1ccccc1)c1cccc(-c2nnn(Cc3ccccc3)n2)c1,-4.08*,-1.1,2.2,7.6,0.0
Cc1nc(N2CCN(c3ccccc3)CC2)nc2c1C(=O)CC(c1ccccc1)C2 (centres undefined),-3.39,-6.7,-10.7,26.7,12.0
Cc1ccc(C(c2sc3nc(C)nn3c2O)N2CCN(c3ccccc3F)CC2)cc1 (centres undefined),-5.54*,8.7,1.6,3.2,1.4
N#Cc1cc2c(nc1SCc1ccc(Cl)cc1)CCCC2,-0.96,.,25.3,.,-21.5
CCC(C(=O)NCc1ccccc1OC)n1nc(C)n2c(cc3occc32)c1=O (centres undefined),-0.751,4.2,4.4,-4.5,-5.6
CCOC(=O)c1ccc(S(=O)(=O)N2CCC(C(=O)O)CC2)cc1,1.19,-3.8,10.8,-4.4,-8.7
CCCNC(=S)Nc1ccc(Oc2ccccc2)cc1,-1.09,12.8,-4.2,-6.9,5.5
